Holding throughout (assay): NCI-60 one-dose screen, 48 h (100 = growth as untreated, 0 = no growth, -100 = all killed)
Conditions in all cases: 10 µM unless noted

The test system of assay [1] is HCT-15 colon.
The test system of assay [2] is HT29 colon.
Assay [3] has as its system SNB-75 CNS.
Assay [4] deals with SNB-19 CNS.
Assay [5] deals with U251 CNS.
Assay [6] concerns PC-3 prostate.
In assay [7] the test system is SK-MEL-5 melanoma.
Assay [8] deals with UACC-62 melanoma.
Assay [9] has as its system LOX IMVI melanoma.
In assay [10] the test system is SK-MEL-28 melanoma.
In assay [11] the test system is SK-MEL-2 melanoma.
Assay [12] relates to SN12C renal.
Assay [13] deals with UO-31 renal.
Assay [14] relates to TK-10 renal.
For assay [15], the system named is ACHN renal.
Assay [16] relates to CAKI-1 renal.
The test system of assay [17] is A498 renal.
The test system of assay [18] is CCRF-CEM leukemia.
In assay [19] the test system is MOLT-4 leukemia.
The subject of assay [20] is EKVX NSCLC.

This is part of a sample that, as a whole, favours compounds with a hit. Of some 83,000 tested, about 20% had one in any assay.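 The test compound was applied at a single concentration to cells in 96-well plates for 48 hours, and percent growth was recorded.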 Values without a mark were called inactive. The source made the active and inactive calls. How the source made its calls: active means growth percent below 10; inactive means the rest.

The values that follow come from PubChem BioAssay (NCI).

In the case of `COc1ccc(-c2cc(/C=C3\C(=O)Nc4ccc(Cl)cc43)[nH]n2)cc1`, the growth was 36.1% in [1]; 11.5% in assay [2]; 49.8% in [3]; 71.1% in assay [4]; 34.2% in [5]; 67.1% in assay [6]. The growth in [7] is 37.9%; in [8], 40.6%; in assay [9], 35.2%; in [10], 61.7%; in [11], 51.2%; in assay [12] it was 63.1%. The growth was 64.4% in assay [13]; 86.9% in assay [14]; 56.7% in assay [15]; 65.8% in assay [16]; 65.7% in assay [17]; 35.5% in assay [18]. Also, the growth in assay [19] is 25.1%.
Consider `COc1ccc(CN(c2ccc(C)cc2)C2OC(=O)c3ccccc32)cc1OC` (centres undefined), for which the growth was 96.3% in assay [1]; 97.9% in [2]; 90.3% in [3]; 96.5% in assay [4]; 86.3% in [5]; 90.6% in assay [6]. For the same compound, the growth in assay [7] was 94.7%; in assay [8], 94.9%; in [9], 93.2%; in [10], 108%; in [11], 95.3%; in assay [12], 99.1%. Besides, the growth in assay [13] was 94.3%; in assay [14] it was 107%; in [15] it was 95%; in [16], 99.1%; in assay [17] it was 79.4%; in assay [18] it was 91.3%. In addition, the growth in [19] was 98.6%.
As to `COc1cc2nc3cc([N+](=O)[O-])ccc3c(NCCCNCC(C)(C)O)c2cc1OC`, the growth in assay [1] is 21.9%; in assay [2], -52.4% (active); in assay [3] it was -96% (active); in assay [4], -26.1% (active); in assay [5], -68.9% (active); in [6], -61.8% (active). For the same compound, the growth was -94.5% (active) in assay [7]; -76.1% (active) in [8]; -58.4% (active) in assay [9]; -64% (active) in assay [10]; -47.5% (active) in assay [11]; -19.6% (active) in assay [20]. For the same compound, the growth in [12] is -34.8% (active); in [13] it was 1.88% (active); in [14] it was -31.7% (active); in assay [15] it was 1.58% (active); in assay [16] it was 18.4%; in assay [17], -82.2% (active). The growth in assay [18] is 1.71% (active); in assay [19], 10.5%.
As to `Oc1c(Cl)cc(Cl)cc1CNc1nccnn1`, the growth in [1] was 101%; in [2], 105%; in assay [3], 78.1%; in assay [4], 95.8%; in assay [5], 102%; in assay [6], 94.8%. For the same compound, the growth is 102% in assay [7]; 93.9% in assay [8]; 99.4% in assay [9]; 106% in assay [10]; 115% in [11]; 90.4% in [12]. Also, the growth in assay [13] was 93.5%; in assay [14], 113%; in [15] it was 99.8%; in [16], 89.6%; in assay [17] it was 88.7%; in [18], 111%. Moreover, the growth in [19] was 101%.
As to `C[C@@]1(N2C(=O)OC[C@@H]2c2ccccc2)C(=O)N([C@H](CC(=O)N2CCC(N3CCCCC3)CC2)C(=O)NCc2cccc(C(F)(F)F)c2)[C@@H]1/C=C/c1ccccc1`, the growth was 19% in assay [1]; -3.04% (active) in assay [2]; 66.3% in assay [3]; 74.1% in assay [4]; 38.4% in assay [5]; 52.8% in assay [6]. Besides, the growth in [7] was -93% (active); in [8] it was 24.6%; in assay [9], -50.1% (active); in assay [10], -45.2% (active); in assay [11], 64.8%; in [12], 74.3%. For the same compound, the growth in [13] is 57.8%; in assay [14] it was 79.1%; in assay [15] it was 75.2%; in assay [16] it was 82.8%; in assay [17] it was 52.3%; in assay [18], 42.6%. In addition, the growth in [19] was 10.7%.
With `CCC(c1ccccc1)C(CC)c1ccc(O)c(O)c1` (centres undefined), the growth in [1] was 91.2%; in [2], 104%; in [3] it was 86.4%; in assay [4] it was 116%; in [5], 96.6%; in assay [6] it was 92.7%. Further, the growth is 88.3% in assay [7]; 81.5% in assay [8]; 87.9% in [9]; 95.4% in assay [10]; 94.3% in assay [11]; 107% in assay [20]. The growth was 91.9% in assay [12]; 74.2% in assay [13]; 106% in assay [14]; 95.9% in [15]; 101% in assay [16]; 110% in assay [17]. Besides, in assay [19], the growth was 73.8%.
In the case of `CCOC(=O)/C=C/C(=O)[C@H](CC(C)C)NC(=O)[C@H](Cc1ccccc1)NC(=O)OCc1ccccc1`, the growth is 15.5% in assay [1]; 57.9% in assay [2]; 69.2% in assay [3]; 93.7% in [4]; 50.8% in assay [5]; 68.3% in [6]. Also, the growth was 97.5% in [7]; 14.4% in [8]; -82.9% (active) in [9]; 34.7% in assay [10]; 99.8% in assay [11]; 100% in assay [20]. For the same compound, the growth in [12] is 57.2%; in [13], 44.7%; in assay [14], 50.1%; in [15] it was 47.5%; in [16], 74.8%; in [17] it was 77.6%. The growth in [18] is -18.5% (active); in assay [19] it was 0.254% (active).
With `COc1cc(NCCCCN=C(N)N)c2ncccc2c1`, the growth in [1] was 99.9%; in assay [2] it was 79.6%; in assay [3] it was 48.6%; in [4], 81.2%; in assay [5], 48.7%; in assay [6], 79.1%. Besides, the growth in assay [7] is 89.2%; in [8], 87.9%; in assay [9], 101%; in assay [10] it was 98.9%; in assay [11], 27.3%; in assay [12], -14.5% (active). The growth is 90.3% in assay [13]; 70.9% in assay [14]; 93.6% in [15]; 98.2% in assay [16]; 74.5% in assay [17]; 90.7% in [18]. Besides, the growth in [19] is 67.5%.
